In PubChem BioAssay AID2810 (NMMLSC, 2010):
Out of some 1,200 compounds screened, about 65 (5%) were called active.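 Rule for the calls: active = at either tested dose, response and 90th-percentile vesicle-stain brightness of CD8 cells under set limits and under 9% cells vesicle-bound; inactive = the rest.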 Shown is part of a subset that was picked to be rich in actives.

Assay: modulators of CD8 T cell-vesicle binding, confirmation, cherry-picked primary hits, two concentrations (AID 2810);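 note: lower values mean blocking of vesicle binding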;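 for percent response (vesicle binding): ratio of mean FL2 vesicle stain of CD8+ cells to that row's control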
Settings: 2C CD8+ T cell-vesicle binding, flow cytometry; for double positive events: CD8+/vesicle+ events
[1] = at 15.4 µM, stronger effect = lower value

COC(=O)CN1C(=S)N(C)C(=O)C1CC(=O)Nc1ccccc1 (configuration not stated)
double positive events (at 7.7 µM): 18.9%
double positive events [1]: 12.8%
percent response (vesicle binding) [1]: 120% (inactive)
percent response (vesicle binding) (response, at 7.7 µM): 896%

CCOC(=O)C1(Cc2cccc(OC)c2)CCN(C/C=C/c2ccccc2)CC1
double positive events (at 7.7 µM): 25.8%
double positive events [1]: 11%
percent response (vesicle binding) [1]: 119% (inactive)
percent response (vesicle binding) (response, at 7.7 µM): 269%

Cc1ccc(CONC(=O)c2cccc([N+](=O)[O-])c2)cc1
double positive events (at 7.7 µM): 27.4%
double positive events [1]: 16.3%
percent response (vesicle binding) [1]: 328% (inactive)
percent response (vesicle binding) (response, at 7.7 µM): 576%

Cc1oc(-c2ccccc2)nc1Cn1cccc1C1=NC(c2ccccc2)CO1 (configuration not stated)
double positive events (at 7.7 µM): 13.6%
double positive events [1]: 14.5%
percent response (vesicle binding) [1]: 105% (inactive)
percent response (vesicle binding) (response, at 7.7 µM): 179%

COc1cc(OC)cc(C(=O)NC(C(=O)Nc2ccc3c(c2)CCC3)C(C)C)c1 (configuration not stated)
double positive events (at 7.7 µM): 8.9%
double positive events [1]: 21%
percent response (vesicle binding) [1]: 368% (inactive)
percent response (vesicle binding) (response, at 7.7 µM): 147%

COc1cccc(NC(=O)Nc2ccc3nc(C)c(C)nc3c2)c1
double positive events (at 7.7 µM): 9.8%
double positive events [1]: 8.7%
percent response (vesicle binding) [1]: 103% (inactive)
percent response (vesicle binding) (response, at 7.7 µM): 154%

COc1cc(F)c(C2=CC(=O)C[C@H](c3ccc(F)cc3)C2)cc1F
double positive events (at 7.7 µM): 24.2%
double positive events [1]: 13.4%
percent response (vesicle binding) [1]: 170% (inactive)
percent response (vesicle binding) (response, at 7.7 µM): 320%

CCOC(=O)C1CCCN(c2cc(=O)n(-c3ccccc3Cl)c(=O)[nH]2)C1 (configuration not stated)
double positive events (at 7.7 µM): 10.2%
double positive events [1]: 2.3%
percent response (vesicle binding) [1]: 18.2% (active)
percent response (vesicle binding) (response, at 7.7 µM): 131%

Cc1ccc(C(C)n2cc(C(=O)NCCN3CCN(C)CC3)nn2)cc1 (configuration not stated)
double positive events (at 7.7 µM): 11.2%
double positive events [1]: 1.8%
percent response (vesicle binding) [1]: 36.8% (active)
percent response (vesicle binding) (response, at 7.7 µM): 155%

O=C(Cn1cc(C(F)(F)F)cc(Cl)c1=O)NCCc1ccc(Cl)cc1Cl
double positive events (at 7.7 µM): 11.1%
double positive events [1]: 1.7%
percent response (vesicle binding) [1]: 16.3% (active)
percent response (vesicle binding) (response, at 7.7 µM): 149%

CC(=O)c1ccc(-c2csc(N3CCC(C(N)=O)CC3)n2)cc1
double positive events (at 7.7 µM): 15.1%
double positive events [1]: 4.6%
percent response (vesicle binding) [1]: 28.3% (active)
percent response (vesicle binding) (response, at 7.7 µM): 132%

OC[C@H]1O[C@@H](Oc2ccc3cc(Br)ccc3c2)[C@H](O)[C@@H](O)[C@H]1O
double positive events (at 7.7 µM): 14.4%
double positive events [1]: 27.5%
percent response (vesicle binding) [1]: 389% (inactive)
percent response (vesicle binding) (response, at 7.7 µM): 493%

CCOC(=O)C1CCN(C(=O)c2cccc(S(=O)(=O)NCc3ccccc3)c2)CC1
double positive events (at 7.7 µM): 16.4%
double positive events [1]: 18.8%
percent response (vesicle binding) [1]: 420% (inactive)
percent response (vesicle binding) (response, at 7.7 µM): 128%

CC(C)(CNC(=O)c1cc2c(s1)CCCC2)N1CCOCC1
double positive events (at 7.7 µM): 8%
double positive events [1]: 20.9%
percent response (vesicle binding) [1]: 213% (inactive)
percent response (vesicle binding) (response, at 7.7 µM): 164%

Cc1ccc(S(=O)(=O)c2c(N)n(NC(=O)c3ccccc3C)c3nc4ccccc4nc23)cc1
double positive events (at 7.7 µM): 22.8%
double positive events [1]: 1.1%
percent response (vesicle binding) [1]: 26.2% (active)
percent response (vesicle binding) (response, at 7.7 µM): 248%

Cc1cccc(NS(=O)(=O)c2ccc(Oc3ccccc3)cc2)n1
double positive events (at 7.7 µM): 19.3%
double positive events [1]: 10.1%
percent response (vesicle binding) [1]: 148% (inactive)
percent response (vesicle binding) (response, at 7.7 µM): 86.6%

COc1ccc(OC)c(NC(=O)c2ccccc2SC)c1
double positive events (at 7.7 µM): 56.3%
double positive events [1]: 35.3%
percent response (vesicle binding) [1]: 242% (inactive)

COc1ccc(C(=O)N2CCN(c3ccc(NC(=O)Cc4ccccc4)cc3)CC2)cc1
double positive events (at 7.7 µM): 25.4%
double positive events [1]: 23.5%
percent response (vesicle binding) [1]: 291% (inactive)
percent response (vesicle binding) (response, at 7.7 µM): 635%

O=C1c2cccc3c2[C@H](CCC3)CN1[C@@H]1CN2CCC1CC2
double positive events (at 7.7 µM): 19.9%
double positive events [1]: 28.1%
percent response (vesicle binding) [1]: 727% (inactive)
percent response (vesicle binding) (response, at 7.7 µM): 238%

CC(=O)NN1C(=O)c2ccccc2NC1c1ccco1 (configuration not stated)
double positive events (at 7.7 µM): 23%
double positive events [1]: 11.1%
percent response (vesicle binding) [1]: 280% (inactive)
percent response (vesicle binding) (response, at 7.7 µM): 361%

NC(=O)NC(=O)COC(=O)CN1C(=O)C2CCCCC2C1=O (configuration not stated)
double positive events (at 7.7 µM): 15.9%
double positive events [1]: 33.3%
percent response (vesicle binding) [1]: 345% (inactive)
percent response (vesicle binding) (response, at 7.7 µM): 151%

O=C(NCC1CCCCC1)c1cccc(S(=O)(=O)N2CCCC2)c1
double positive events (at 7.7 µM): 8.6%
double positive events [1]: 8.5%
percent response (vesicle binding) [1]: 104% (inactive)
percent response (vesicle binding) (response, at 7.7 µM): 305%
